Assay outcomes: PubChem, Broad Institute
A selection: hits, their analogues and other compounds. The true share with any hit is near 4.1%.
HIV Env fusion: inhibitors of HIV Env-mediated cell fusion | inhibition, % at 12.3 µM | 360,000 tested, 1.1% active | HeLa-JRFL Env/CEM21 cell fusion, luciferase;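 active = mean replicate inhibition score of at least 50 and every replicate individually at or above 50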;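 note: 0% = plate neutral controls and 100% = maraviroc near 300 nM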
NSD2 HMT inh: blocks human histone methyltransferase NSD2; O96028; NSD2 peptide methylation, AlphaScreen, 120 min; inhibition, % at 12.5 µM; 310,000 tested, 0.54% active; AID 743445; in the data active = inhibition above about 50%
CASP6 VEID inh: inhibitors of human caspase-6. P55212. purified caspase-6, Z-VEID-R110 cleavage fluorescence. inhibition, % at 12.5 µM. 350,000 tested, 0.53% active. AID 686996;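 active = mean inhibition across replicates at least about 35%, with every replicate also reaching that limit, limit read from the data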;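 note: 0% = median of neutral control wells and 100% = no fluorescence left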
Target sequence (P55212 24-179 limits assumed): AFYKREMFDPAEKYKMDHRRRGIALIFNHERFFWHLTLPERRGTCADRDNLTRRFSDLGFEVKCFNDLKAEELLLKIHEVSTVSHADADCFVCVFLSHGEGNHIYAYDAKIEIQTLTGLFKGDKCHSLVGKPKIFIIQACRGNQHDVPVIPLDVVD
Target sequence (P55212 194-293 limits assumed): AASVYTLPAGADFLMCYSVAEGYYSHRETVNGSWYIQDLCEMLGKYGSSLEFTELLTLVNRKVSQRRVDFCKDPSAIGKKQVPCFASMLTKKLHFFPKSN
PglD DTNB: PglD (C. jejuni) enzyme inhibition; 360,000 tested, 0.098% active; purified PglD enzyme, DTNB colorimetric CoA detection; inhibition, % at 12.5 µM; in the data active = inhibition above about 16%, passing the limit was not always enough
CFTR F508del cor: correctors of CFTR F508del function in bronchial epithelial cells. CFBE cells, YFP halide quenching; stimulated with forskolin plus potentiator P3; % fluorescence drop versus neutral controls. activity (quench increase), % at 7.58 µM. 350,000 tested, 0.36% active. AID 720511;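 active = mean added fluorescence quench of at least 8% versus neutral control, with both replicates also reaching 8%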;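 note: cells transiently co-express mutant CFTR-F508del with the halide-sensitive YFP; corrector assay measuring rescue of mutant channel to the surface after 24 h compound exposure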
ALR inh: blocks human ALR sulfhydryl oxidase activity; P55789; purified ALR, DTT oxidation, H2O2 HRP-luminol luminescence; inhibition, % (concentration not given with the values); 290,000 tested, 3.8% active;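 active = mean replicate inhibition above about 79%, with every replicate also reaching it, limit read from the data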
Target sequence (P55789 whole entry, looked up): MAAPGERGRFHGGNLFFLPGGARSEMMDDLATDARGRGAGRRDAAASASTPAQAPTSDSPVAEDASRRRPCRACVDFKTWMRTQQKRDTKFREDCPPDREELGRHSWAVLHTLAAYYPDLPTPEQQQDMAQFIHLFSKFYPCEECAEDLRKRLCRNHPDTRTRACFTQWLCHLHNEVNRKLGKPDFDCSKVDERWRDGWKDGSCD
Numbers without * were called inactive; ? = inconclusive; . = not tested or not shown; [ ] = dose if it differs, or a comment.

SMILES	HIV Env fusion	NSD2 HMT inh	CASP6 VEID inh	PglD DTNB	CFTR F508del cor	ALR inh
O=C(O)C[C@@H]1C=C[C@@H](NC(=O)c2ccncc2)[C@H](CO)O1	3[16.7 µM]	.	3	-2	2	.
COc1ccccc1CNC(=O)C[C@H]1C[C@H]2c3cc(NC(=O)CC4CC4)ccc3O[C@H]2[C@@H](CO)O1	15[16.7 µM]	.	.	2	0	.
CCN1/C(=C/c2ccc3cc(C)ccc3[n+]2CC)Sc2cc(C)c(C)cc21	29	161*	-35	.	-3	.
C[C@@H]1CN([C@@H](C)CO)C(=O)c2cc(NS(C)(=O)=O)ccc2O[C@@H](C)CCCCO[C@H]1CN(C)C	3[16.7 µM]	.	-1	1	-1	.
C/C=C/c1ccc2c(c1)O[C@H](CN(C)C(=O)NC1CCCCC1)[C@H](C)CN([C@@H](C)CO)S2(=O)=O	56*[16.7 µM]	.	0	0	2	.
COc1ccc(N2CCN(C(=O)CCC(=O)N3CC(C)Oc4ccccc43)CC2)cc1 (configuration not stated)	17	.	-2	-2	-2	78*
CC=Cc1ccc2n(c1=O)C[C@H]1[C@H](CO)[C@@H](C(=O)N[C@@H](C)c3ccccc3)[C@@H]2N1Cc1ccccc1 (mixture of isomers)	.	.	1	.	3	.
CCOc1cc(/C=N/NC(=O)c2ccc(-c3csc(Nc4ccc(C)cc4)n3)cc2)ccc1OCC(=O)O	5	-5	50*	.	0	.
COc1cc(C(=O)NCC2CCCO2)ccc1OCc1ccc(Cl)cc1 (configuration not stated)	.	0	-1	-3	11*	0
COc1ccc(NC(=O)N(C)C[C@H]2Oc3ccc(NC(=O)C4CC4)cc3CC(=O)N([C@H](C)CO)C[C@@H]2C)cc1	-5[16.7 µM]	.	1	-4	-3	.
CCC(=O)N1CC(=O)N2[C@H](CO)[C@H](c3ccc(C#CC4CCCC4)cc3)[C@@H]2C1	.	.	2	.	0	.
O=C(Nc1nnc(Cc2c[nH]c3ccccc23)s1)c1ccc(Cl)cc1Cl	1	3	58*	.	.	-6
C[C@@H]1CCCCO[C@@H](CN(C)C(=O)Nc2ccc(C(F)(F)F)cc2)[C@@H](C)CN([C@@H](C)CO)C(=O)c2cc(N(C)C)ccc2O1	-5[16.7 µM]	.	-1	1	1	.
COc1cccc(CC(=O)n2nc(N)c3cc4ccc(OC)cc4nc32)c1	-132	.	-4	3	1	-4
CCOc1cc(C(N)=O)cc(Cl)c1OCc1ccccc1	-4	-4	-3	4	0	-1
CO[C@H]1CN(C)C(=O)c2cc(C#N)ccc2OCC[C@@H]2CC[C@@H](OC)[C@H](CN(C)C(=O)[C@H]1C)O2	14[16.7 µM]	.	0	0	.	.
CC(=O)N1CCN(c2ccc(Nc3ncnc4c3oc3ccccc34)cc2)CC1	.	-2	.	1	.	99*
COC(=O)/C(=N\Nc1ccc(Cl)cc1)Sc1nnc(-c2ccc(OC)cc2)n1C	.	-1	0	-1	0	95*
CCN(c1ccc(C)c(C)c1)S(=O)(=O)c1ccc2c(c1)CCN2C(=O)CCC(=O)O	.	1	-1	.	2	99*
CN(Cc1ccccc1)S(=O)(=O)c1ccc(Cl)c(C(=O)OCC(N)=O)c1	10	0	4	4	0	-1
O=C(NNc1ccc(-c2csnn2)cc1)c1ccccc1C(F)(F)F	-6	3	0	6	-2	98*
C[C@@H]1CN([C@H](C)CO)S(=O)(=O)c2ccc(-c3ccncc3)cc2O[C@H]1CN(C)C(=O)c1ccc2c(c1)OCO2	17[16.7 µM]	.	1	4	1	.
COc1ccc(C(=O)N/N=C/c2sc3ccccc3c2O)cc1	.	1	.	.	.	81*
O=C(Nc1cccc(Cl)c1)Nc1cccc(Cl)c1	52*	-2	.	3	.	-6
O=C1NC(Cc2ccc(O)cc2)c2nc3ccc(Br)cc3c(=O)n2-c2cc3ccccc3cc21 (configuration not stated)	-344	.	3	-1	8.2*	.
SMILES	HIV Env fusion	NSD2 HMT inh	CASP6 VEID inh	PglD DTNB	CFTR F508del cor	ALR inh
CC(=NNC(=S)N1CC2CCC(CC2)C1)c1cnccn1	-396	1	-3	.	11*	.
CC[C@@]1(C(=O)OC)N[C@H](CN(C)S(=O)(=O)c2ccc(-c3ccccc3)cc2)[C@@H]2C(=O)N(Cc3ccccc3)C(=O)[C@@H]21	138*	.	-2	5	0	.
COc1ccc(S(=O)(=O)Nc2cc(C(C)C)c(O)cc2C)cc1	23	-2	.	.	.	?
COc1ccccc1C(=O)Nc1cccc(-c2cn3ccsc3n2)c1	.	1	.	.	.	.
O=C(Cc1ccccn1)NCC[C@H]1CC[C@H](NC(=O)Nc2ccc(C(F)(F)F)cc2)[C@H](CO)O1	-6[16.7 µM]	.	2	3	22*	.
O=C(Cc1ccccn1)N1CC(=O)N2[C@H](C1)[C@H](c1ccc(C#CC3CCCC3)cc1)[C@@H]2CO	.	.	2	.	2	.
CCCCc1ccc(NC(=O)CSc2nc(=O)n(CCCN3CCOCC3)c3c2CCC3)cc1	9	0	9	.	-2	99*
CCOC(=O)c1c(NC(=O)C2CC(Cl)=CCC2C(=O)O)sc2c1CC(C)(C)OC2 (configuration not stated)	14	2	43*	.	-2	-1
COc1ccc(-c2c3c(cc(C)[n+]2[O-])oc2ccc(OC)cc23)cc1	-36	1	.	.	.	45
CC1(C)CC(=O)C2=C(C1)Nc1ccccc1NC2c1cc(Cl)ccc1O (configuration not stated)	2	3	4	-8	-3	.
CCN1C(=O)c2ccccc2Sc2ccc(C(=O)NCCCN3CCCCC3)cc21	0	.	-31	6	0	-3
Cc1nc2c(-c3ccc(Cl)cc3)c(C)[nH]n2c(=O)c1Cc1ccccc1	57*	-9	-4	.	-3	2
